Each structure is given as a SMILES string. Calls of active or inactive are those of the source. The calls were made as follows: active = hit-call score of the fitted dose curve at least 0.9, where 1 is the maximum; inactive = score below 0.9.

A short description of one experiment: ATG_M_61_CIS: Attagene CIS-FACTORIAL HepG2 Assay for M61 Transcription Factor (Internal Marker) (AID 2282937). To be noted: HepG2 Attagene CIS-FACTORIAL M61 internal marker reporter; actives raise or lower the signal. In short, it runs like this:
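Cells were transfected with reporter units under cis-regulatory promoters, treated with chemicals for 24 h, then lysed for RNA. Reporter transcripts were quantified by RT-PCR and capillary electrophoresis, and activity was fitted bidirectionally against DMSO.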
As for `NS(=O)(=O)O`, the compound was called inactive.

Take `CCCCC=O`: the result was inactive.

For `O=C(O)C(=O)O`, the outcome was inactive.

As to `CCOCCOCC`, the outcome was inactive.

Turning to `O=CC(F)(F)C(F)(F)C(F)(F)F`, the compound was called inactive.

As for `OCCN1CN(CCO)CN(CCO)C1`, the outcome was inactive.

Take `C=Cc1ccc(O)c(OC)c1`: the outcome was inactive.

Regarding `Cc1ccc(C(=O)c2ccccc2)cc1`, the call was inactive.

Turning to `CCCC=O`, the compound was called inactive.

Take `O=S(=O)(O)c1ccc2cc(O)ccc2c1`: the outcome was inactive.

`O=C1NS(=O)(=O)c2ccccc21`: the outcome was inactive.

For the compound `CC(C)(O)C(=O)c1ccccc1`, the call was inactive.

As for `CN(CCO)S(=O)(=O)C(F)(F)C(F)(F)C(F)(F)C(F)(F)C(F)(F)C(F)(F)C(F)(F)C(F)(F)F`, the compound was classed as inactive.

The next experiment is described as follows: ATG_EGR_CIS: Attagene CIS-FACTORIAL HepG2 Assay for human Early Growth Response 1 (EGR1) (AID 2282938). To be noted: HepG2 Attagene CIS-FACTORIAL EGR reporter mRNA; actives raise or lower the signal. In short, it runs like this:
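Endogenous TF activity in HepG2 liver cells was gauged through cis-promoter reporter constructs transiently transfected. After 24 h dosing, reporter mRNA was quantified by RT-PCR and capillary electrophoresis, and curves fitted in both directions versus DMSO.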
`CCCCCc1ccc(O)cc1`: the outcome was inactive.

Regarding `NC(C(F)(F)F)C(F)(F)F`, the compound was classed as inactive.

As to `Oc1cc2ccccc2cc1O`, the compound was classed as inactive.

As for `CS(=O)(=O)c1ccc([C@@H](CC2CCCC2)C(=O)Nc2cnccn2)cc1Cl`, the AC50 (commonly the concentration at which the activity in the assay is half-maximal) was 50.6 µM (active).

For `FC(F)(F)N1C(F)(F)C(F)(F)OC(F)(F)C1(F)F`, the result was inactive.

For `O=C(C=C(O)C(F)(F)F)C(F)(F)F`, the compound was called inactive.

With `C=COC(=O)C(C)(C)CCCCCC`, the compound was called inactive.

Consider `O=C(c1cc(O)c(O)c(O)c1)c1ccc(O)c(O)c1O`, for which the outcome was inactive.

As for `CCCCCCCCCCCC(=O)NCCCN(C)C`, the AC50 is 20.3 µM (active).

With `FCOC(C(F)(F)F)C(F)(F)F`, the call was inactive.

`CCCCCCc1ccc(N)cc1`: the result was inactive.

On to `FC(F)(F)C(F)(F)C(F)(F)C(F)(F)I`, for which the result was inactive.

Consider `COc1ccc(C#N)cc1`, for which the compound was classed as inactive.

Turning to `C=CC(=O)OCCC(F)(F)C(F)(F)C(F)(F)C(F)(F)C(F)(F)C(F)(F)F`, the call was inactive.

For `O=C(F)C(F)(F)C(F)(F)C(F)(F)C(F)F`, the compound was classed as inactive.

Turning to `CN(C)CCOC(c1ccccc1)c1ccccc1`, the compound was classed as inactive.

For the compound `Nc1ccn([C@@H]2O[C@H](CO)[C@@H](O)C2O)c(=O)n1` (some centres undefined), the result was inactive.

Consider `NNC(=O)CCCCC(=O)NN`, for which the compound was called inactive.

For the compound `COC(O)c1ccccc1` (centres undefined), the call was inactive.

On to `CCCCCCCCCCCC[N+](C)(C)CCCCCCCCCCCC`, for which the compound was classed as inactive.

`Cc1ccccc1OCC(=O)O`: the compound was called inactive.

In the case of `O=C(Nc1cccc([N+](=O)[O-])c1)c1cc2ccccc2cc1O`, the call was inactive.

As for `Brc1ccc(Oc2ccc(Br)cc2Br)cc1`, the compound was classed as inactive.

Consider `O=S(=O)(c1ccc(OCc2ccccc2)cc1)c1ccccc1O`, for which the AC50 was 33.4 µM (active).

In the case of `O=C(F)C(F)(F)C(F)(F)C(F)(F)C(=O)F`, the compound was classed as inactive.

On to `NS(=O)(=O)O`, for which the outcome was inactive.

Take `CCCCC=O`: the call was inactive.

With `O=C(O)C(=O)O`, the call was inactive.

As to `CCOCCOCC`, the compound was called inactive.

Consider `O=CC(F)(F)C(F)(F)C(F)(F)F`, for which the result was inactive.

For `OCCN1CN(CCO)CN(CCO)C1`, the AC50 is 173 µM (active).

Regarding `C=Cc1ccc(O)c(OC)c1`, the result was inactive.

As to `Cc1ccc(C(=O)c2ccccc2)cc1`, the compound was called inactive.

With `CCCC=O`, the outcome was inactive.

Turning to `O=S(=O)(O)c1ccc2cc(O)ccc2c1`, the compound was classed as inactive.

With `O=C1NS(=O)(=O)c2ccccc21`, the compound was called inactive.

`CC(C)(O)C(=O)c1ccccc1`: the result was inactive.

In the case of `CN(CCO)S(=O)(=O)C(F)(F)C(F)(F)C(F)(F)C(F)(F)C(F)(F)C(F)(F)C(F)(F)C(F)(F)F`, the compound was called inactive.

The next experiment can be described thus: ATG_M_19_CIS: Attagene CIS-FACTORIAL HepG2 Assay for M19 Transcription Factor (Internal Marker) (AID 2282939). The following applies: HepG2 Attagene CIS-FACTORIAL M19 internal marker reporter; actives raise or lower the signal. In short, it runs like this:
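In this multiplexed cell assay, transiently transfected HepG2 reporter units report endogenous transcription-factor activity; after 24 hours of treatment, labelled reporter cDNA fragments are quantified by capillary electrophoresis and fitted bidirectionally against DMSO.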
With `CCCCCc1ccc(O)cc1`, the call was inactive.

Turning to `NC(C(F)(F)F)C(F)(F)F`, the result was inactive.

Turning to `Oc1cc2ccccc2cc1O`, the outcome was inactive.

As to `CS(=O)(=O)c1ccc([C@@H](CC2CCCC2)C(=O)Nc2cnccn2)cc1Cl`, the call was inactive.

`FC(F)(F)N1C(F)(F)C(F)(F)OC(F)(F)C1(F)F`: the call was inactive.

On to `O=C(C=C(O)C(F)(F)F)C(F)(F)F`, for which the compound was called inactive.

Take `C=COC(=O)C(C)(C)CCCCCC`: the compound was called inactive.

As for `O=C(c1cc(O)c(O)c(O)c1)c1ccc(O)c(O)c1O`, the result was inactive.

With `CCCCCCCCCCCC(=O)NCCCN(C)C`, the outcome was inactive.

As for `FCOC(C(F)(F)F)C(F)(F)F`, the compound was called inactive.

Consider `CCCCCCc1ccc(N)cc1`, for which the result was inactive.

In the case of `FC(F)(F)C(F)(F)C(F)(F)C(F)(F)I`, the compound was called inactive.

In the case of `COc1ccc(C#N)cc1`, the compound was classed as inactive.

Regarding `C=CC(=O)OCCC(F)(F)C(F)(F)C(F)(F)C(F)(F)C(F)(F)C(F)(F)F`, the compound was called inactive.

As for `O=C(F)C(F)(F)C(F)(F)C(F)(F)C(F)F`, the compound was classed as inactive.

In the case of `CN(C)CCOC(c1ccccc1)c1ccccc1`, the result was inactive.

In the case of `Nc1ccn([C@@H]2O[C@H](CO)[C@@H](O)C2O)c(=O)n1` (some centres undefined), the result was inactive.

Turning to `NNC(=O)CCCCC(=O)NN`, the outcome was inactive.

Consider `COC(O)c1ccccc1` (centres undefined), for which the compound was called inactive.

As to `CCCCCCCCCCCC[N+](C)(C)CCCCCCCCCCCC`, the result was inactive.

Consider `Cc1ccccc1OCC(=O)O`, for which the outcome was inactive.

Take `O=C(Nc1cccc([N+](=O)[O-])c1)c1cc2ccccc2cc1O`: the call was inactive.

As to `Brc1ccc(Oc2ccc(Br)cc2Br)cc1`, the compound was classed as inactive.

In the case of `O=S(=O)(c1ccc(OCc2ccccc2)cc1)c1ccccc1O`, the compound was classed as inactive.

For `O=C(F)C(F)(F)C(F)(F)C(F)(F)C(=O)F`, the compound was called inactive.

Turning to `NS(=O)(=O)O`, the compound was classed as inactive.

`CCCCC=O`: the outcome was inactive.

In the case of `O=C(O)C(=O)O`, the call was inactive.

As to `CCOCCOCC`, the call was inactive.

Consider `O=CC(F)(F)C(F)(F)C(F)(F)F`, for which the compound was classed as inactive.

In the case of `OCCN1CN(CCO)CN(CCO)C1`, the outcome was inactive.

As to `C=Cc1ccc(O)c(OC)c1`, the result was inactive.

As for `Cc1ccc(C(=O)c2ccccc2)cc1`, the compound was called inactive.

Take `CCCC=O`: the outcome was inactive.

`O=S(=O)(O)c1ccc2cc(O)ccc2c1`: the compound was classed as inactive.

Turning to `O=C1NS(=O)(=O)c2ccccc21`, the compound was classed as inactive.

As for `CC(C)(O)C(=O)c1ccccc1`, the compound was classed as inactive.

With `CN(CCO)S(=O)(=O)C(F)(F)C(F)(F)C(F)(F)C(F)(F)C(F)(F)C(F)(F)C(F)(F)C(F)(F)F`, the compound was called inactive.

The values are drawn from PubChem BioAssay (EPA / NIEHS).
